55 compounds from paper PMC4336329 (PLoS ONE, 2015) can be followed below.

The campaign covered roughly 310,000 compounds. About 14,000 (4.5%) showed an effect of 50% or more. The effect is printed as a negative number. Shown is part of a subset that was picked to be rich in strong results.
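Further: peak tail current of the secondary pulse compared with the same well before compound.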

For this test, the target named is human ether-à-go-go-related gene (hERG) potassium channel (human, UniProt Q12809). Briefly: primary screen, population patch clamp on CHO cells stably expressing hERG; higher = less effect of the substance.
Chain of human ether-à-go-go-related gene (hERG) potassium channel (Q12809 whole entry, looked up): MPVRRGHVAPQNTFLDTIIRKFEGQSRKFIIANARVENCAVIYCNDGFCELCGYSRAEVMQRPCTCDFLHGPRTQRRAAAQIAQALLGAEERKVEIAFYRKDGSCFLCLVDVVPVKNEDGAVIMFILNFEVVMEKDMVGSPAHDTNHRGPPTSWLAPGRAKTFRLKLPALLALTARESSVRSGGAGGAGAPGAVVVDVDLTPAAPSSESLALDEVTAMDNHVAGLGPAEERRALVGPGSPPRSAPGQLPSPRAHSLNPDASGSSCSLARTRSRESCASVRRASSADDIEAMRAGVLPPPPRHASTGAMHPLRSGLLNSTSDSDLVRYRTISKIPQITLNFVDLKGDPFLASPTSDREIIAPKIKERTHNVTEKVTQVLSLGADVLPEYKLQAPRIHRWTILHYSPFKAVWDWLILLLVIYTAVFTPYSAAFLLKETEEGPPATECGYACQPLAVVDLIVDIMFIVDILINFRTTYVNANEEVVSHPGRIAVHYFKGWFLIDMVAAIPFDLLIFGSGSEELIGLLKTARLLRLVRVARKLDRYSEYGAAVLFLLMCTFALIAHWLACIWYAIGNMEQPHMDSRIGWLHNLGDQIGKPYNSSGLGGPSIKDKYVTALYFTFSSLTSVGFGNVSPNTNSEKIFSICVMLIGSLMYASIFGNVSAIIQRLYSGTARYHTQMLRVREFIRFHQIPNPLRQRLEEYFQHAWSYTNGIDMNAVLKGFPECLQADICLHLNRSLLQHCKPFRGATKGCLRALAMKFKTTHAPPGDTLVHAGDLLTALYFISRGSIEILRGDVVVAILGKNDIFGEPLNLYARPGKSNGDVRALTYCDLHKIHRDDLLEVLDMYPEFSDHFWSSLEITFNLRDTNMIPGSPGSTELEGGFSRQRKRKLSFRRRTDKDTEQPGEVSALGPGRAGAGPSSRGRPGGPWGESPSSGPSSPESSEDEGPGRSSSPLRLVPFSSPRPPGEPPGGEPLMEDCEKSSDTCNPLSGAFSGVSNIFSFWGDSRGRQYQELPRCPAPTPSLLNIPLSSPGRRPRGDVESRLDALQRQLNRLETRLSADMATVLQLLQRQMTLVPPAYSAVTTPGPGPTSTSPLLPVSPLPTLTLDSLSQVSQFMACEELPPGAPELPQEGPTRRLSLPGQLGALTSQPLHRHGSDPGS
For the compound `COc1ccc(CNC(=O)CCSCc2cccc(Cl)c2)cc1`, the “hERG current change (%, negative = inhibition) at 10uM” value came to -17%.

For `Cc1ccc(C)c(S(=O)(=O)NC(C)C(=O)Nc2ccc(-c3nc4ccccc4s3)cc2)c1` (stereo not shown), the “hERG current change (%, negative = inhibition) at 10uM” value is 2.9%.

With `O=C(NCc1ccc(F)cc1)C(=O)NCC1OCCN1C(=O)c1ccc(Cl)cc1` (stereo not shown), the “hERG current change (%, negative = inhibition) at 10uM” value is listed as -43.2%.

With `COc1ccc(CCNC(=O)COC(=O)Cc2ccc(OC)cc2)cc1`, the “hERG current change (%, negative = inhibition) at 10uM” value is 9.48%.

Regarding `CCN(CC)CCCNC(=O)CSc1c2c(nc3cc(Cl)ccc13)CCCC2`, the “hERG current change (%, negative = inhibition) at 10uM” value is on record as -48.4%.

Regarding `O=C(OCC1OC(n2ccc(=O)[nH]c2=O)C(Cl)C1O)c1ccccc1` (stereo not shown), the “hERG current change (%, negative = inhibition) at 10uM” value is given as -9.37%.

Turning to `Clc1ccc(SCc2cn3ccccc3n2)cc1`, the “hERG current change (%, negative = inhibition) at 10uM” value came out at -18.1%.

On to `O=P(c1ccccc1)(c1ccccc1)C(c1ccco1)N1CCOCC1` (stereo not shown), for which the “hERG current change (%, negative = inhibition) at 10uM” value is listed as 9.93%.

Take `CCOC(=O)C1CCN(C(=O)c2cc3c(s2)-c2ccccc2OC3)CC1`: the “hERG current change (%, negative = inhibition) at 10uM” value is listed as -38.9%.

Consider `c1ccc(Cc2noc(CN3CCN(C4CCc5ccccc5C4)CC3)n2)cc1` (stereo not shown), for which the “hERG current change (%, negative = inhibition) at 10uM” value is on record as -81.2%.

Take `Cc1ccc(C)c(N2CCN(C(=O)CCNC(=O)Cn3ccc4ccccc4c3=O)CC2)c1`: the “hERG current change (%, negative = inhibition) at 10uM” value is listed as -3.39%.

Regarding `O=C(NCc1ccccc1)c1onc(CSc2ccc(F)cc2)c1C(=O)NCCCN1CCOCC1`, the “hERG current change (%, negative = inhibition) at 10uM” value is -73.9%.

Regarding `CC1CCCC(C)N1CCCNC(=O)c1cc2c(s1)-c1ccccc1OC2` (stereo not shown), the “hERG current change (%, negative = inhibition) at 10uM” value was -69.9%.

As to `Cc1sc(NC(=O)c2cc(-c3ccc(Cl)cc3)nc3ccccc23)c(C(N)=O)c1C`, the “hERG current change (%, negative = inhibition) at 10uM” value was 5.31%.

For the compound `COC(=O)C1=C(C)N(Cc2ccccc2)C(=NCCc2ccccn2)N[C@H]1c1cccc(F)c1`, the “hERG current change (%, negative = inhibition) at 10uM” value is listed as -60.4%.

In the case of `N/C(=N\OC(=O)Cc1ccc([N+](=O)[O-])cc1)c1cccc(Br)c1`, the “hERG current change (%, negative = inhibition) at 10uM” value is 3.08%.

Take `Cc1ccc(Cl)cc1NC(=O)CN1CCN(C(=O)C2CCCO2)CC1` (stereo not shown): the “hERG current change (%, negative = inhibition) at 10uM” value came to -29.8%.

As to `N#C/C(=N\Nc1ccc([N+](=O)[O-])cc1)C(N)=S`, the “hERG current change (%, negative = inhibition) at 10uM” value was found to be 13.4%.

Regarding `COc1ccc(-c2[nH]ncc2CN2CCC(c3ccncc3)CC2)cc1F`, the “hERG current change (%, negative = inhibition) at 10uM” value was -62.7%.

In the case of `CCN(C(=O)CSc1nc2cc(Cl)ccc2c(=O)n1CC(C)C)C1CCS(=O)(=O)C1` (stereo not shown), the “hERG current change (%, negative = inhibition) at 10uM” value was 2.51%.

On to `Cc1ccc(-c2nnc(SCC(=O)Nc3ccccc3F)o2)cc1`, for which the “hERG current change (%, negative = inhibition) at 10uM” value was 6.53%.

For the compound `CCn1c(C)[n+](CCOCC[n+]2c(C)n(CC)c3cc(Cl)c(Cl)cc32)c2cc(Cl)c(Cl)cc21.[I-]`, the “hERG current change (%, negative = inhibition) at 10uM” value is reported as 6.82%.

In the case of `CCn1c(COc2ccc(Cl)cc2)nnc1SCc1ccc(C#N)cc1`, the “hERG current change (%, negative = inhibition) at 10uM” value is listed as -70.5%.

As for `Cc1ccc(C)c(S(=O)(=O)N2CCCCC2CCNC(=O)C(=O)NCc2ccco2)c1` (stereo not shown), the “hERG current change (%, negative = inhibition) at 10uM” value came out at -21.8%.

Turning to `CCN1CCN(S(=O)(=O)c2ccc(Cl)c(C(=O)N(C)Cc3cccc(OC)c3)c2)CC1`, the “hERG current change (%, negative = inhibition) at 10uM” value is recorded as -11.2%.

As for `CCOc1ccc(/C(O)=C2/C(=O)C(=O)N(c3cc(C)on3)C2c2ccc(C(=O)OC)cc2)cc1` (stereo not shown), the “hERG current change (%, negative = inhibition) at 10uM” value is listed as 11.3%.

As for `Cn1c(CSc2nc3ccccc3s2)nnc1SCC(=O)NCc1cccnc1`, the “hERG current change (%, negative = inhibition) at 10uM” value is on record as -5.4%.

Regarding `Cc1ccc(-c2nc(CS(=O)CC(=O)NCCN(CC(C)C)CC(C)C)c(C)o2)cc1` (stereo not shown), the “hERG current change (%, negative = inhibition) at 10uM” value came to -19.4%.

For `O=c1c2ccccc2nc2c3ccccc3c(NCc3cccnc3)nn12`, the “hERG current change (%, negative = inhibition) at 10uM” value is -25.5%.

`COCCn1c(-c2ccccc2)nc(=S)c2c1CC(C)(C)OC2`: the “hERG current change (%, negative = inhibition) at 10uM” value is -11.5%.

`O=C(CCS(=O)(=O)c1ccc(F)cc1)Nc1nnc(-c2ccc(F)cc2)o1`: the “hERG current change (%, negative = inhibition) at 10uM” value is recorded as -10.7%.

On to `C=CCn1c(SCC(=O)c2ccc(OC)cc2)nnc1-c1cc2cccc(OC)c2o1`, for which the “hERG current change (%, negative = inhibition) at 10uM” value is reported as 25.8%.

On to `CCCCn1c(CCC)nc([N+](=O)[O-])c1Sc1ccc(Cl)cn1`, for which the “hERG current change (%, negative = inhibition) at 10uM” value is listed as -53.2%.

In the case of `CC(NC(=O)c1c(F)cccc1Cl)c1ccc(-n2ccnc2)cc1` (stereo not shown), the “hERG current change (%, negative = inhibition) at 10uM” value is recorded as -27%.

With `CCN1CCN(C(=O)c2cc3sccc3n2CC(=O)c2ccccc2)CC1`, the “hERG current change (%, negative = inhibition) at 10uM” value stood at -45.5%.

In the case of `C=CCc1cccc(/C=N/NC(=O)CNc2ccccc2)c1O`, the “hERG current change (%, negative = inhibition) at 10uM” value was determined as -2.16%.

On to `N#CCCOC1(C#CCN2CCCC2)CCCCC1`, for which the “hERG current change (%, negative = inhibition) at 10uM” value is 19.6%.

Regarding `O=C(NCCN1CCOCC1)c1ccc(Cl)c(S(=O)(=O)N2CCOCC2)c1`, the “hERG current change (%, negative = inhibition) at 10uM” value was 13.1%.

Take `COc1ccc(C2N(C(=O)CN3CCCC3)CCCN2S(=O)(=O)c2ccccc2)cc1` (stereo not shown): the “hERG current change (%, negative = inhibition) at 10uM” value is recorded as -15.8%.

As for `O=C(c1ccc([N+](=O)[O-])cc1)N1CCSC1c1cccc(Cl)c1` (stereo not shown), the “hERG current change (%, negative = inhibition) at 10uM” value was -69.3%.

On to `CCN(CC)S(=O)(=O)c1cccc(-c2nnc(SCc3nnc(-c4cccs4)o3)n2N)c1`, for which the “hERG current change (%, negative = inhibition) at 10uM” value is on record as -44.3%.

For `O=C1C=C(c2ccc(Cl)cc2)C(=O)N1Nc1ccccc1`, the “hERG current change (%, negative = inhibition) at 10uM” value is reported as 13.1%.

Regarding `CC1(NC(=O)Nc2ccccc2)CCS(=O)(=O)C1` (stereo not shown), the “hERG current change (%, negative = inhibition) at 10uM” value is listed as -53%.

In the case of `COc1ccc(S(=O)(=O)N2CCN(Cc3ccc4c(c3)OCO4)CC2)cc1F`, the “hERG current change (%, negative = inhibition) at 10uM” value was -30.5%.

As to `COc1ccc(C(=O)O/N=C(\N)Cc2ccc([N+](=O)[O-])cc2)c(OC)c1`, the “hERG current change (%, negative = inhibition) at 10uM” value is -57.1%.

With `O=c1c2ccccc2ncn1-c1ccc(Cl)cc1[N+](=O)[O-]`, the “hERG current change (%, negative = inhibition) at 10uM” value is -4.65%.

`CCOCCCNC(=O)c1cc(Cl)c(NC(=O)C2=C(C)OCCS2)cc1OC`: the “hERG current change (%, negative = inhibition) at 10uM” value worked out at -9.78%.

With `O=C(CSc1nc2cc(Cl)ccc2s1)Nc1cccc(S(=O)(=O)N2CCOCC2)c1`, the “hERG current change (%, negative = inhibition) at 10uM” value is reported as -10.7%.

As to `CCc1cc(=O)oc2cc3occ(-c4ccc(OC)c(F)c4)c3cc12`, the “hERG current change (%, negative = inhibition) at 10uM” value is given as 2%.

On to `CCOC(=O)C1CCN(C(=O)c2sc3ncnc(N4CCC(C)CC4)c3c2C)CC1`, for which the “hERG current change (%, negative = inhibition) at 10uM” value was -73.2%.

Turning to `Cc1cc2c(cc1S(=O)(=O)N(C)C1CCCCC1)OCC(=O)N2`, the “hERG current change (%, negative = inhibition) at 10uM” value is on record as 7.2%.

Take `COC(C(=O)Nc1ccnn1C1CCN(Cc2ccc(C)s2)CC1)c1ccccc1` (stereo not shown): the “hERG current change (%, negative = inhibition) at 10uM” value is given as -50.8%.

Take `CCOC(=O)c1c(C)nc2c(C)cccn12`: the “hERG current change (%, negative = inhibition) at 10uM” value worked out at -6.9%.

Take `O=C(C1=C(O)C(=O)N(CCN2CCOCC2)C1c1ccccc1)c1cccs1` (stereo not shown): the “hERG current change (%, negative = inhibition) at 10uM” value is listed as -2.27%.

Turning to `COc1cc(CNCCNC(=O)c2nonc2N)ccc1OCc1ccc(Cl)cc1.Cl`, the “hERG current change (%, negative = inhibition) at 10uM” value is -74.4%.
